Laboratory results published in the supplement of paper PMC9433436.
± gives the standard deviation of the averaged measurements. Over roughly 4,100 sequences, “relative kcat/Km (krel) vs genomic leader AAAGAU” has its median near 1.7; the highest 2% begin near 6.5. The full list was thinned out, with the highest values kept by preference.

Target: T1, E. coli RNase P holoenzyme (M1 P RNA + rnpA protein) (UniProt P0A7Y8)
T1 sequence: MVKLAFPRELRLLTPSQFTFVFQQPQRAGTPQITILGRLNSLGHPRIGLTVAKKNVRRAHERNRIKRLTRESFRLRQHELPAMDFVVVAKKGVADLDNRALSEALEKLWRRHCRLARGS
Assay: relative kcat/Km (krel) vs genomic leader AAAGAU (relative (reference leader = 1)); higher = faster RNase P cleavage
Description: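 HTS-Kin: a pool of ptRNA-Met (21C construct) with all 4096 combinations of 5' leader nucleotides N(-6) to N(-1) was processed in vitro by E. coli RNase P (P RNA + rnpA/C5 protein) under multiple-turnover conditions at 37 C, pH 8, 17.5 mM MgCl2. Residual substrate was Illumina-sequenced at several fractions reacted, and relative kcat/Km (krel) was computed by internal competition kinetics, calibrated to the genomic leader (AAAGAU = 1). The listed hexamer is the varied N(-6)..N(-1) leader (DNA letters), and it sits between a fixed 5' stem-loop flank (GCAUGCACGAAAGUGCGUGCUAUGAA) and the mature tRNA-Met starting GGCUACGUAGCUCAGUUGG. Two technical replicates are averaged.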

[1] = fraction of substrate reacted: ~9-10% (9.79% repeat 1, 9.1% repeat 2)
[2] = fraction of substrate reacted: ~13-16% (15.68% repeat 1, 13.17% repeat 2)
[3] = fraction of substrate reacted: ~26-29% (28.66% repeat 1, 26.4% repeat 2)

Row | Sequence | relative kcat/Km [1] | relative kcat/Km [2] | relative kcat/Km [3]
1 | GTCAAG | 1.75 ± 0.96 | 2.63 ± 0.65 | 5.35 ± 2.1
2 | ATCCAA | 3.15 ± 0.43 | 4.2 ± 1.2 | 6.3 ± 2.3
3 | CGATAC | 3.25 ± 1.4 | 4.04 ± 1 | 5.79 ± 2.4
4 | CTACTT | 2.09 ± 0.14 | 2.2 ± 0.49 | 2.49 ± 0.63
5 | TTCAGA | 5.95 ± 2.5 | 6.69 ± 1.9 | 10.5 ± 4.5
6 | ATCCCG | 1.67 ± 1.4 | 0.83 ± 0.4 | 1.86 ± 0.023
7 | ATCTAA | 4.39 ± 1.5 | 5.55 ± 1.1 | 8.58 ± 3.4
8 | CTCAGA | 4.71 ± 1.4 | 5.99 ± 1 | 8.03 ± 2.7
9 | CTGAAG |  |  | 2.05 ± 0.18
10 | TTCTAA | 5.69 ± 2.2 | 7.17 ± 1.2 | 10.6 ± 4.1
11 | CACGGT |  |  | 1.7 ± 0.39
12 | ACTGGA | 0.346 ± 0.015 |  | 
13 | GTTGTT | 0.832 ± 0.53 | 0.86 ± 0.24 | 1.07 ± 0.92
14 | AACGCC | 1.93 ± 0.48 | 3.24 ± 1.4 | 4.53 ± 1.3
15 | TGCATC | 2.12 ± 1.2 | 1.5 ± 0.48 | 2.05 ± 0.7
16 | TTCCAA | 4.78 ± 1.8 | 6.03 ± 0.65 | 8.56 ± 3.5
17 | CAGCGC | 1.95 ± 0.83 | 1.4 ± 0.14 | 2.09 ± 0.64
18 | ACTTTG |  |  | 1.31 ± 0.45
19 | AGTTTA | 2.86 ± 0.36 | 3.18 ± 0.34 | 4.93 ± 2.3
20 | CCCTTC | 3.11 ± 1.4 | 3.36 ± 0.74 | 4.51 ± 1.3
21 | TTGCCT | 1.95 ± 0.52 | 1.33 ± 0.068 | 2.09 ± 0.58
22 | CGACGT |  | 2.25 ± 1.1 | 2.36 ± 1.5
23 | CTTCAG |  | 1.26 ± 0.073 | 2.21 ± 0.1
24 | GGAGAG |  |  | 1.19 ± 0.14
25 | CATTGC | 3.51 ± 1.1 | 4.2 ± 0.93 | 5.82 ± 2.3
26 | ATCACT | 3 ± 0.43 | 3.58 ± 1.1 | 4.98 ± 2

Row | Sequence | relative kcat/Km [1] | relative kcat/Km [2] | relative kcat/Km [3]
27 | TTGCTA | 2.11 ± 1.3 | 1.43 ± 0.11 | 2.24 ± 0.7
28 | TTGCGG | 0.933 ± 0.76 | 0.256 ± 0.11 | 1.14 ± 0.22
29 | GACTGT | 0.875 ± 0.79 | 1.18 ± 0.32 | 1.09 ± 0.23
30 | GCCTCA | 3.93 ± 1.6 | 4.02 ± 0.47 | 5.77 ± 2.1
31 | CTGCCT | 2.67 ± 0.64 | 1.47 ± 0.29 | 1.91 ± 0.022
32 | CACTAA | 4.69 ± 2 | 6.03 ± 0.39 | 7.49 ± 2.5
33 | TTTTAG | 3.3 ± 2.5 | 2.5 ± 0.78 | 4.51 ± 1.2
34 | GATACC |  | 1.49 ± 0.64 | 1.67 ± 0.033
35 | CGGGCA | 1.28 ± 0.55 | 0.965 ± 0.75 | 0.825 ± 0.17
36 | TCCTTA | 3.84 ± 1.5 | 4.61 ± 0.54 | 6.32 ± 2.4
37 | GCTAGG | 1.3 ± 0.58 |  | 0.775 ± 0.23
38 | GTCCCC | 2.87 ± 2.5 | 4.17 ± 0.82 | 5.29 ± 1.4
39 | GTTTAG |  | 1.86 ± 0.39 | 3.84 ± 1.2
40 | CACAGC | 3.88 ± 1.2 | 4.31 ± 1.1 | 5.98 ± 2.7
41 | CCCCCT | 2.27 ± 1.8 | 1.25 ± 0.29 | 1.95 ± 0.15
42 | TGGAGT |  |  | 1.17 ± 1.1
43 | CAAGCT | 1.48 ± 1.3 | 0.905 ± 0.4 | 1.37 ± 0.37
44 | TTCTCA | 4.88 ± 2.1 | 5.74 ± 0.87 | 8.21 ± 3.6
45 | CTCGCC | 4.36 ± 1.6 | 5.23 ± 1.7 | 7.26 ± 2.8
46 | CCCGAG | 1.48 ± 0.82 | 0.888 ± 0.25 | 3.16 ± 0.072
47 | TTTGAT | 0.799 ± 0.12 | 1.01 ± 0.025 | 1.39 ± 0.26
48 | CCTTTC | 2.13 ± 0.9 | 2.39 ± 0.27 | 3.08 ± 0.83
49 | GACAAC | 3.9 ± 0.94 | 3.84 ± 1.1 | 6.93 ± 3.1
50 | TACGTT | 1.82 ± 0.88 | 1.95 ± 0.067 | 2.61 ± 1
51 | GATTAC | 2.65 ± 0.6 | 4.2 ± 0.47 | 6.1 ± 2.1
52 | CATCAA | 2.69 ± 0.095 | 3.35 ± 0.32 | 4.59 ± 1.9

Row | Sequence | relative kcat/Km [1] | relative kcat/Km [2] | relative kcat/Km [3]
53 | GTTCAC | 3.88 ± 0.89 | 4.82 ± 0.92 | 6.76 ± 2.6
54 | TCCTCA | 3.22 ± 0.45 | 4.2 ± 0.86 | 6.64 ± 2.4
55 | GGGGCC | 0.798 ± 0.048 | 0.576 ± 0.47 | 0.579 ± 0.14
56 | TGTCAC | 3.25 ± 2.2 | 4.8 ± 0.85 | 7.18 ± 3
57 | CCATAA | 3.55 ± 1.6 | 2.67 ± 0.37 | 3.58 ± 0.78
58 | ATCCTA | 3.22 ± 1.7 | 3.39 ± 0.28 | 4.55 ± 1.7
59 | TCCTTC | 3.75 ± 1.2 | 4.99 ± 0.72 | 6.44 ± 2.3
60 | TGCTCT | 0.944 ± 0.33 | 1.02 ± 0.37 | 1.5 ± 0.59
61 | GGATAT | 1.83 ± 0.13 | 2.63 ± 0.49 | 3.4 ± 1.9
62 | TTCGAC | 5.66 ± 1.9 | 7.11 ± 1.7 | 10.2 ± 4.3
63 | CTCTGA | 4.13 ± 2 | 4.61 ± 0.58 | 6.63 ± 1.7
64 | GGATGC | 1.44 ± 0.27 | 1.71 ± 0.79 | 2.74 ± 1
65 | CTCCGA | 4.78 ± 2 | 5.35 ± 1.6 | 8.07 ± 3.3
66 | TCATCT | 2.18 ± 1.2 | 2.78 ± 0.36 | 4.09 ± 1
67 | GAGCAA | 1.98 ± 0.29 | 2.27 ± 0.026 | 2.57 ± 0.78
68 | TCGTCA | 2.78 ± 1.8 | 2.51 ± 0.12 | 3.63 ± 1.3
69 | CTCCCC | 2.43 ± 0.053 | 3.34 ± 1 | 4.73 ± 2.2
70 | ATCTGT |  | 1.3 ± 1.2 | 1.76 ± 1.5
71 | GCCCTC | 1.81 ± 0.28 | 2.28 ± 1.4 | 3.98 ± 1.6
72 | CACCTG |  |  | 0.873 ± 0.43
73 | TGCGAG |  | 0.318 ± 0.22 | 1.39 ± 0.28
74 | CCGCCT | 1.45 ± 0.15 |  | 1.54 ± 0.38
75 | GCCAGA | 2.6 ± 2 | 2.26 ± 0.32 | 5.56 ± 1.6
76 | AAGAAT | 2.06 ± 0.33 | 1.89 ± 0.36 | 3.17 ± 1.4
77 | TCCGCA | 4.56 ± 2.3 | 5.02 ± 0.26 | 6.95 ± 2.4
78 | TACAGG |  |  | 1.7 ± 0.63

Row | Sequence | relative kcat/Km [1] | relative kcat/Km [2] | relative kcat/Km [3]
79 | GGCAAC | 2.31 ± 1.6 | 2.29 ± 0.56 | 3.36 ± 0.68
80 | GCAAAT | 2.24 ± 0.9 | 2.01 ± 0.39 | 1.93 ± 0.58
81 | GTCATG |  | 1.48 ± 0.37 | 3.5 ± 0.91
82 | TCCTAA | 5.1 ± 1.9 | 6.12 ± 0.94 | 9.11 ± 3.3
83 | CTCTCT | 4.48 ± 1 | 4.84 ± 1.6 | 7.22 ± 3
84 | CTGTTA | 2.76 ± 1.4 | 1.44 ± 1.1 | 2.19 ± 0.06
85 | TGTTGA | 2.15 ± 0.44 | 3.32 ± 1.3 | 5.59 ± 2.1
86 | TGATTA | 2.2 ± 0.59 | 2.91 ± 0.12 | 3.73 ± 1.7
87 | GAGAGT | 0.122 ± 0.072 | 1.48 ± 0.097 | 
88 | GCTGAT | 1.1 ± 0.57 | 1.1 ± 0.49 | 0.636 ± 0.14
89 | TATTGC | 3.74 ± 1.7 | 4.4 ± 0.4 | 6.68 ± 3.2
90 | GATAAC | 2.1 ± 0.44 | 2.81 ± 0.13 | 3.66 ± 1
91 | GGCTTC | 0.513 ± 0.13 | 1.31 ± 0.14 | 1.7 ± 0.44
92 | TTTGCT | 0.76 ± 0.28 | 0.721 ± 0.56 | 0.983 ± 0.097
93 | AATTTT | 2.36 ± 0.95 | 2.45 ± 0.43 | 3.35 ± 1
94 | GTCTGG |  | 0.567 ± 0.54 | 0.916 ± 0.067
95 | TATTAT | 4.02 ± 1.1 | 5.95 ± 1.7 | 9.03 ± 4.1
96 | TATACA | 1.36 ± 0.29 | 2.13 ± 0.035 | 3.02 ± 1.8
97 | CTTTAT | 4.88 ± 2 | 5.78 ± 0.63 | 8.16 ± 3.3
98 | CGGAGG | 0.395 ± 0.29 |  | 
99 | CACATC | 2.93 ± 1 | 3.64 ± 0.86 | 5.53 ± 2.1
100 | CCCGAT | 2.59 ± 0.49 | 2.76 ± 1.2 | 3.21 ± 0.9
101 | CTTATT | 2.42 ± 1 | 2.76 ± 0.34 | 3.73 ± 1.6
102 | CACAAG | 1.66 ± 0.94 | 1.78 ± 0.81 | 3.72 ± 0.99
103 | GAAGAA | 2.23 ± 0.43 | 2.71 ± 0.3 | 2.76 ± 0.48
